Hits are enriched below; roughly 19% of the tested compounds scored in any of these assays.
SW480 rereplic: DNA re-replication induction in SW480 cells; 1.8% of 340,000 active; Potency, µM (top dose mostly 46.1 µM), for inactives: at the top dose re-replication activation, most hits filed as activators; AID 624297; SW480 DNA re-replication, Hoechst DNA content imaging, 48 h; note: potency is the fitted concentration of half-maximal effect; % of control where 0% means no effect; nearly all actives have a fitted effect of over 55% in size
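Readout is total intensity of Hoechst-stained nuclei, excited at 405 nm and collected at 500-530 nm. Compound treatment lasted 48 hr at 37 C in 5% CO2 before staining.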
BCR signal inh: blocks chronic active B-cell receptor signaling. AID 493014. 0.05% of 340,000 active. Potency, µM (titrated, usually from 46.1 µM), inactives show top-dose activity change, negative = inhibition, hits mostly inhibitors. ABC-DLBCL IkBa-CBG/CBR reporter, luminescence ratio, 4 h; active = well fitted inhibition curve with a large enough effect in the signal ratio, with a control signal flat, not every such curve was filed as active; inconclusive = small, poorly fitted or top-dose-only effect, or effect the other way, or a change in a side signal; the % refers to the signal ratio;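 note: potency is the fitted concentration of half-maximal effect; plate controls were basal doxycycline-induced cells for no effect and cells given 10 µM MG132 for full effect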
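Doxycycline induced both beetle luciferases in TMD8 lymphoma cells; IKK-driven degradation limits the IkappaBalpha-fused green signal, while red luminescence normalises for cell number and nonspecific effects. Compounds tested up to 46 uM, 4 hrs.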
IL-1B inflam inh: inflammasome signaling inhibition, IL-1 beta readout | activity change, % at 57.5 µM | THP-1 LPS/ATP IL-1B secretion, AlphaLISA, 16 h; stronger effect = lower value | 4.7% of 360,000 active | AID 743279; in the data active = activity change below about -50%; inconclusive = mostly about -30% to -49%; note: % is set by controls: 0 for no effect and ±100 for the full control effect
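THP-1 cells pretreated 1 hr with compounds (up to 57.5 uM final), then stimulated with LPS (250 ng/mL final) plus ATP (1.25 mM final); secreted IL-1B measured by AlphaLISA after 16 hr, decreased signal indicating inhibition.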
TDP1 cell CPT: DT40-hTDP1 cell growth loss with CPT; Potency, µM (highest dose often 46.2 µM), for inactives: at the highest dose activity change, negative = growth inhibition, actives largely listed as inhibitors; 12% of 420,000 active; chicken DT40 Tdp1-/-;hTDP1 cells + 20 nM CPT, ATP luminescence, 48 h; note: potency is the fitted concentration of half-maximal effect; % is set by controls: 0 for no effect and ±100 for the full control effect; nearly all actives have a fitted effect of over 55% in size
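Chicken DT40 Tdp1-/- cells stably complemented with human TDP1 were seeded at 400 cells/well in medium containing 20 nM camptothecin, exposed to pin-transferred compounds, and grown at 37 °C for at least 48 hr. Viability was read as ATP luminescence.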
DT40 TDP1 no CPT: qHTS for Inhibitors of human tyrosyl-DNA phosphodiesterase 1 (TDP1): qHTS in cells in absence of CPT; DT40 Tdp1-/- hTDP1 cells, no CPT, ATP luminescence, 48 h; Potency, µM (series often up to 46.2 µM), without a hit: at the highest dose activity change, negative = growth inhibition, usual class: inhibitors; 15% of 420,000 active; note: potency is the fitted concentration of half-maximal effect; % is set by controls: 0 for no effect and ±100 for the full control effect; nearly all actives have a fitted effect of over 55% in size
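Camptothecin absent (DMSO only). Human TDP1-complemented DT40 knockout cells, 400 cells/well, 37 °C for minimum 48 hr; ATP measured via CellTiter-Glo, 30 min dark incubation, luminescence.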
MCF10A rerep: DNA re-replication induction in MCF 10a cells | MCF 10A DNA re-replication, Hoechst nuclear intensity, 48 h | Potency, µM (top dose mostly 46.1 µM), for the others: at the highest dose activity, positive = re-replication, actives largely listed as activators | 2.9% of 350,000 active; note: potency is the fitted concentration of half-maximal effect; % of control where 0% means no effect; nearly all actives have a fitted effect of over 50% in size
Numbers without * were called inactive; ? = inconclusive; . = no result given; [ ] = remark or other dose. Unless noted, calls come from the whole dose curve; as a rule, active = well fitted curve in the direction sought with a large enough effect; inconclusive = small, poorly fitted or top-dose-only effect, or another doubt; inactive = no such curve, though single readings can be large; an effect the other way counts as inactive or inconclusive.

SMILES	SW480 rereplic	BCR signal inh	IL-1B inflam inh	TDP1 cell CPT	DT40 TDP1 no CPT	MCF10A rerep
NS(=O)(=O)c1ccc(N=Nc2c(-c3ccccc3)[nH]n(-c3nc(-c4ccccc4)cs3)c2=O)cc1	2.9µM*	-16%	?	9.2µM*	3.3µM*	?
Cc1c(Cc2ccccc2)c(NCCN(C)C)n2c(nc3ccccc32)c1C#N	29µM*	6%	-71*	-29%	?	23µM*
O=C(CSc1nc(=O)n2ccccc2n1)N1N=C(c2cccs2)CC1c1ccc(F)cc1 (configuration not stated)	0%	11%	-7	-26%	?	2%
CCCCCCCCCCCCCCCC(=O)OCCC1CCN(CCCN2c3ccccc3Sc3ccc(S(=O)(=O)N(C)C)cc32)CC1	.	.	.	1%	-20%	.
COC(=O)c1c(C)oc2ccc(N(C(=O)c3ccncc3)S(=O)(=O)c3ccc(OC)cc3)cc12	.	.	.	0.58µM*	0.52µM*	.
O=C(CC[C@H]1O[C@@H](n2ccc(=O)[nH]c2=O)[C@H](O)[C@@H]1O)NCC1CCCO1 (some centres not stated)	.	.	11	-6%	-2%	.
Cc1cccc(C)c1-n1nnnc1C(c1ccnc2ccccc12)N1CCCN(C(=O)OC(C)(C)C)CC1 (configuration not stated)	.	.	37	?	18µM*	.
Cc1cc(C(=O)Cn2nc(C(=O)O)c3ccccc3c2=O)c(C)n1-c1ccc(F)cc1	-2%	-1%	-4	29µM*	?	0%
COc1ccc(C2OC(=O)CC2C(=O)NCc2ccc(Cl)cc2)cc1OC (configuration not stated)	-4%	?	57	14%	-21%	-1%
O=C(NCc1ccccn1)c1cnn(-c2nccc(-c3cc4ccccc4o3)n2)c1C1CC1	.	.	.	4%[9.04 µM]	-29%	.
COc1cc(-c2noc(C)c2C(=O)NCCO)cc(OC)c1OC	-6%	-1%	-2	1%	-6%	2%
COc1ccc(CNC(=O)Cn2cc(C)c(=O)[nH]c2=O)cc1	6%	.	-13	4%	-3%	?
CN1CCN(c2ccc3sc(-n4ccc5ccccc54)nc3c2)CC1	.	.	-16	16µM*	13µM*	.
COc1ccc(NC(=O)C2(C)CCN2CCOc2ccccc2)cc1OC (configuration not stated)	.	.	-24	?	?	.
N#CCCN(C(=O)COC(=O)CNS(=O)(=O)c1ccc2ccccc2c1)c1ccccc1	-35%	?	12	-2%	6%	6%
COc1ccccc1C(=O)NCCOc1ccc(C(C)(C)C)cc1	-6%	-9%	-9	?	21µM*	15%
O=C(c1cc(S(=O)(=O)N2CCOCC2)ccc1Cl)N1CCN(c2ccccn2)CC1	-3%	-5%	31	-27%	?	-25%
CC(=O)N1c2ccc(S(=O)(=O)NCC3CCC(C(=O)NCCC(C)C)CC3)cc2CC1C (configuration not stated)	.	.	.	15µM*	16µM*	.
O=c1c(-c2ccc(F)cc2)nc2cnc(N3CCOCC3)nc2n1CCc1ccccc1	.	.	.	18%	-2%	.
NS(=O)(=O)c1ccc(CNC(=O)C2CCCN2C(=O)c2cccs2)cc1 (configuration not stated)	0%	2%	29	14%	-9%	-15%
CC(C)(C)c1nnc(NC(=O)C2CCN(C(=O)c3ccccc3)CC2)s1	.	.	.	14µM*	?	.
CCOc1cc(S(=O)(=O)N2CC=C(c3ccc(F)cc3)CC2)c(OCC)cc1-n1cnnn1	-6%	1%	40	15µM*	10µM*	0%
Cc1ccc(S(=O)(=O)CCC(=O)Nc2ccccc2N2CCCC2)cc1	-19%	0%	-9	?	-6%	-8%
O=C(CSc1c2c(nc3cc(Cl)ccc13)CCCC2)NCc1ccco1	?	?	-66*	23µM*	16µM*	?
COc1ccccc1/C=C/C(=O)OCCN1C(=O)c2ccccc2C1=O	-7%	-12%	-15	6%	-8%	3%
SMILES	SW480 rereplic	BCR signal inh	IL-1B inflam inh	TDP1 cell CPT	DT40 TDP1 no CPT	MCF10A rerep
COc1ccc(-c2nn(C)c3sc(C(=O)Nc4cc(OC)c(OC)c(OC)c4)cc23)cc1OC	.	.	.	18µM*	6.5µM*	.
CCCCN(C=O)c1c(CC)nc2c(OCc3ccc(Cl)cc3Cl)cccn12	.	.	-19	21µM*	9.2µM*	.
C/C(=N\NC(=O)c1c(Br)c(C)nn1C)c1ccc(NC(=O)C(C)Oc2ccc(Cl)cc2C)cc1 (configuration not stated)	9%	0%	-11	?	?	16µM*
CCc1ccc(N2CCN(C(=O)c3ccc(OC)c(OC)c3)CC2)cc1	-2%	-1%	0	?	13µM*	4%
COc1ccc(-c2cc(C(F)(F)F)nc(N3CCN(Cc4ccccc4)CC3)n2)cc1OC	-4%	1%	19	?	?	24%
Cc1ccc(OCC(=O)N(Cc2ccco2)Cc2ccco2)cc1	.	.	.	?	16µM*	.
CN(Cc1ccccc1)C(=O)COC(=O)C1CCN(S(=O)(=O)c2cccs2)CC1	-15%	-1%	7	-9%	-14%	-15%
COc1ccc(N(C(=O)c2ccco2)C(C(=O)NC2CCCCC2)c2cccs2)cc1OC (configuration not stated)	0%	0%	6	?	?	-1%
CCc1ccc(NC(=O)NCC2CCN(c3ccc(OC)cc3)C2)cc1 (configuration not stated)	18%	3%	-22	9.2µM*	-23%	?
COc1ccccc1C(=O)NC(=O)COC(=O)c1cnc(C)cn1	-2%	-1%	9	1%	0%	-1%
NS(=O)(=O)c1ccc(CCNC(=O)CNC(=O)c2ccc(Br)o2)cc1	12%	1%	3	-12%	17%	1%

From PubChem BioAssay
